Results from paper PMC4336329 (PLoS ONE, 2015).
The campaign covered roughly 310,000 compounds. About 14,000 (4.5%) showed an effect of 50% or more. Effects have a minus sign here. The full list was thinned out, with strong results kept by preference.

target: human ether-à-go-go-related gene (hERG) potassium channel (human, UniProt Q12809); assay: primary screen, population patch clamp on CHO cells stably expressing hERG; higher = less effect of the substance
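Further: peak tail current of the secondary pulse compared with the same well before compound.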

Chain of human ether-à-go-go-related gene (hERG) potassium channel (Q12809 whole entry, looked up): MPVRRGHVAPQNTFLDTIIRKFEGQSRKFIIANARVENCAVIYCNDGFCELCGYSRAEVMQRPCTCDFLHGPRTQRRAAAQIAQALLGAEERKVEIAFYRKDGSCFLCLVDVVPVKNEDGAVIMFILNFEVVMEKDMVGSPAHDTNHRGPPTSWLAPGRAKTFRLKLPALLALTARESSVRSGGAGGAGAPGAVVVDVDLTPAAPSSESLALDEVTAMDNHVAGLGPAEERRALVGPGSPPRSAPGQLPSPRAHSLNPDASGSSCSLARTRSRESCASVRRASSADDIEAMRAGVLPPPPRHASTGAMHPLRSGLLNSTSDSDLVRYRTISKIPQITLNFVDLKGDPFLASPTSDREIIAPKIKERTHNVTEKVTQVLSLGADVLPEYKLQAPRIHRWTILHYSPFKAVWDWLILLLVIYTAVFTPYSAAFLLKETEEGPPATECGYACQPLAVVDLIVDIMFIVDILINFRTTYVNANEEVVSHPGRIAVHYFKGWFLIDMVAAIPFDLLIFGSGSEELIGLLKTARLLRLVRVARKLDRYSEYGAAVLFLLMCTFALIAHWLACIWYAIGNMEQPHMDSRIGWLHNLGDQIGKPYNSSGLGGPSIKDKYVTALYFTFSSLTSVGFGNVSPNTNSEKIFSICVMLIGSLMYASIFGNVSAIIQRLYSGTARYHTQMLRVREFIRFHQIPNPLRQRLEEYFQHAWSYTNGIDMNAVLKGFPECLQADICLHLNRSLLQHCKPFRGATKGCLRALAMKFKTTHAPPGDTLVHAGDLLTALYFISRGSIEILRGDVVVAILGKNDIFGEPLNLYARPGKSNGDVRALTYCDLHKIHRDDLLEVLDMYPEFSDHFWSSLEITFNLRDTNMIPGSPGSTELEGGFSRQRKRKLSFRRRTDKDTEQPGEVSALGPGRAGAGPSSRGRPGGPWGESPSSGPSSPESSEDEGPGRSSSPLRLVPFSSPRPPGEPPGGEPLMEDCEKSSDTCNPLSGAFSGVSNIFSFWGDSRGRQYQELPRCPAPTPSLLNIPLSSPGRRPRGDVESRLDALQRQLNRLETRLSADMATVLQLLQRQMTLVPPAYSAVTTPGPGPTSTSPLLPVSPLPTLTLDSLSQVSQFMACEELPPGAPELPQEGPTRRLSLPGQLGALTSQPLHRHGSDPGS

SMILES	hERG current change (%, negative = inhibition) at 10uM [%]
CN(Cc1ccc(F)cc1)C(=O)c1ccc(NS(=O)(=O)c2ccc3[nH]c(=O)[nH]c3c2)cc1	12.1
CCCCNc1nc(Nc2ccc(C)c(Cl)c2)c2cnn(C)c2n1	15.3
COC(=O)C1N2C(=O)[C@@H](NC(=O)COc3ccccc3)[C@H]2SC1(C)C (stereo partly shown)	-4.31
COc1ccccc1NCC(O)COc1ccc(C(C)(C)C)cc1.O=C(O)C(=O)O (stereo not shown)	6.79
COc1ccc(NC(=S)N2CCN(c3ccc([N+](=O)[O-])cc3)CC2)cc1OC	-77.3
c1ccc(Cn2nnc3cnccc32)cc1	2.3
Cc1ccc(CCN2CC(C(=O)N3CCN(c4ccc(F)cc4)CC3)CC2=O)cc1 (stereo not shown)	-57.4
Cc1cc(NC(=O)Nc2cc(F)ccc2F)no1	17.7
CCCCNC(=O)CCn1nc(-c2ccc(Cl)cc2)ccc1=O	-23.4
COc1ccccc1C(=O)Nc1cc(C)on1	7.07
COc1ccc(Br)c(-c2nnc(CS(=O)(=O)c3ccccc3)o2)c1	-29.3
O=C(c1cc(C2CC2)on1)N1CCN(c2ccc(F)cc2)CC1	-43.4
COc1ccc(OC)c(CN2CCCC(C(=O)c3ccccc3SC)C2)c1 (stereo not shown)	-75.9
O=C(c1cc(-c2ccc(Cl)cc2Cl)on1)N1CCN(C(=O)c2ccco2)CC1	-70.2
CCn1cc(CN2CCCC(C(=O)c3cccc(OC)c3)C2)c(C)n1 (stereo not shown)	-21.3
Clc1ccc(-c2cc(-c3nnc4n3CCCCC4)c3ccccc3n2)cc1	-42.1
O=[N+]([O-])c1ccc(Nc2ccc(Cl)cc2)nc1	21.7
CCOC(=O)c1cc2c(=O)n3ccccc3nc2n(CCOC)c1=NC(=O)C(C)(C)C	-4.45
COC(=O)c1ccc(-c2noc(CN(Cc3nccn3C)C(C)C)n2)cc1	-37
Cc1c(NS(=O)(=O)c2ccc(C(=O)NCc3ccc(F)cc3)cc2)c(=O)n(-c2ccccc2)n1C	-15
CC(C)CNC(=O)CCc1nc(-c2ccccc2)no1	10.4
CCCc1nnc(SCC(=O)N2CCOCC2)n1CC1CCCO1 (stereo not shown)	23.6
Cc1ccc(S(=O)(=O)NC(=O)Nc2ccc(C)cn2)cc1	14.6
CCCCCCC1CC(CCC(=O)Nc2ccc([N+](=O)[O-])cc2)C(=O)O1 (stereo not shown)	3.95
CCCCCc1c(O)c2ccccc2[nH]c1=O	7.97
NC(=O)[C@@H]1CCCN1Cc1nc(Cc2cccc(C(F)(F)F)c2)no1	8.45

SMILES	hERG current change (%, negative = inhibition) at 10uM [%]
COc1cccc(CN(C)C(=O)c2cccc(OC3CCN(C4CCCC4)CC3)c2)c1	-55.1
Cc1cccc(OCC(=O)Nc2ccc(N3CCN(C(=O)c4ccco4)CC3)cc2)c1	-28.1
CC(C)c1ccc(S(=O)(=O)N2CCN(C(C)C(=O)NC3CCCC3)CC2)cc1 (stereo not shown)	-75.5
CC1Cc2ccccc2N1S(=O)(=O)c1cccc(C(=O)NCCCO)c1 (stereo not shown)	-27.9
CN(C)C=O.Oc1cccc2c(NC(=S)Nc3ccc(OC(F)F)cc3)cccc12	-49.5
CCN(CC)CCNC(=O)c1cc(Nc2ccc(OC)c(OC)c2)nc2ccccc12	-23.8
CCCCN(C)CCN1C(=O)C2C(C(=O)Nc3ccc(C)cc3)C3C=CC2(O3)C1C(=O)NC1CCCCC1 (stereo not shown)	-26.1
COc1ccc(-c2cc(C(=O)NCc3ccco3)c3ccccc3n2)cc1	-5.84
C[C@H]1CN=C(Nc2ccccc2)N1CCC1CCCC1	-10.6
C=CCNc1oc(/C=C/c2ccccc2)nc1C#N	-28
CC(=O)c1c(C)[nH]c(C(=O)COC(=O)CCCOc2ccccc2)c1C	18.7
Cc1ccc(S(=O)(=O)N(C(=O)c2ccncc2)c2ccc(OC(=O)c3ccncc3)cc2)c(C)c1	-0.914
CC(C)CCN(C(=O)CNC(=O)c1cccs1)C(C(=O)NC1CCCCC1)c1cccnc1 (stereo not shown)	-36.4
O=C(CN1C(=O)NC2(CCc3ccccc32)C1=O)NCC(F)(F)F (stereo not shown)	2.18
CCN(CC(=O)Nc1ccc2c(c1)OCCO2)CC(=O)Nc1ccc2c(c1)OCO2	28
O=C(Cn1ccccc1=O)Nc1ccc(Cl)c(S(=O)(=O)N2CCCCC2)c1	-79.4
O=C(C1CCN(Cc2ccc(Cl)cc2)CC1)N1CCN(Cc2ccc3c(c2)OCO3)CC1	-66.6
COc1ccc(Cl)cc1NC(=O)CSc1nc(C)cc(C)n1	-32.6
CC(C)OC(=O)/C(=C/c1ccc2c(c1)c1ccccc1n2C)NC(=O)c1ccccc1	-1.72
O=C(CN1CCN(c2ccc(C(F)(F)F)cn2)CC1)Nc1ccc2c(c1)OCO2	-14
CCN(CC)S(=O)(=O)c1ccc(OC)c(NC(=O)CC2CCCC2)c1	-10.8
CS(=O)(=O)c1ccc(-c2cccc(NC(=O)COc3ccccc3)c2)nn1	-3.45
C=CCn1c(SCc2ccc(C(=O)OC)cc2)nnc1-c1sc(N)nc1C	-8.5
O=C(COc1ncnc2sccc12)Nc1cccc(S(=O)(=O)N2CCOCC2)c1	-2.77
CCOC(=O)N1CCN(C(=O)C2CCN(S(=O)(=O)c3ccc(F)cc3)CC2)CC1	-19.3
CSCCC(NC(=O)COc1ccccc1)C(=O)Nc1ccc(C)cc1 (stereo not shown)	-3.07
